# Screening results (PubChem)
# Only some compounds are listed: those with a hit (about 0.99% of all), similar ones and a draw of the others.
# FEN1 inh-1 – qHTS Assay for the Inhibitors of Human Flap endonuclease 1 (FEN1); Recombinant FEN1 flap cleavage, fluorescence, 15 min; 0.35% of 390,000 active; AID 588795, 2011; Potency, µM (titrated, usually from 114 µM), actives largely listed as inhibitors; note: nearly all actives have a fitted effect of over 65% in size
#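 Quantitative HTS format: each compound was titrated, incubated with 10 nM nuclease for 15 min at room temperature, then challenged with flap substrate at 50 nM final. Signal change over 15 min gave concentration–effect curves.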
# RECQ1 inh – qHTS Assay for Inhibitors of RecQ-Like Dna Helicase 1 (RECQ1); AID 2549, 2010; Potency, µM (top dose mostly 57.3 µM), hits mostly inhibitors; 0.54% of 240,000 active; RECQ1 DNA unwinding, red fluorescence kinetic read; ATP-dependent DNA helicase Q1 (Homo sapiens), P46063; note: nearly all actives have a fitted effect of over 30% in size
# Target sequence (P46063 whole entry, looked up): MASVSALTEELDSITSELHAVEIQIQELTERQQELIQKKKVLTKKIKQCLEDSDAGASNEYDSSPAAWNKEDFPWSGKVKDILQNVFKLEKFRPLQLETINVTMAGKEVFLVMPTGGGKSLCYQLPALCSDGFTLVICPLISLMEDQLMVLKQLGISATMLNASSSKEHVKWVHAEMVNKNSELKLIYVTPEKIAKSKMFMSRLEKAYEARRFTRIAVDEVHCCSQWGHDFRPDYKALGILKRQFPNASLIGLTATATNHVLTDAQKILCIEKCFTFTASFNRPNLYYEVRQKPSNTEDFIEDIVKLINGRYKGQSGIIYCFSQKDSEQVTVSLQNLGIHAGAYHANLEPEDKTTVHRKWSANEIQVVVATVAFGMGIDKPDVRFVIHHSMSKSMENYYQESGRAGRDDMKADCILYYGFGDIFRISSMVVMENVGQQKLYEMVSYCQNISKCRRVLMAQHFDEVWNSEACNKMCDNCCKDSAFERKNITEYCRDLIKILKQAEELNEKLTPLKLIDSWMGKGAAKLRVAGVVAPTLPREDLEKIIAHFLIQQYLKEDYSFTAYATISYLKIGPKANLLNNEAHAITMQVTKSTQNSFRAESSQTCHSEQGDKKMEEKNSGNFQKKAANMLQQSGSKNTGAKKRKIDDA
#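 50 nM RECQ1T1 preincubated 15 min with compound in Tris pH 8.0 buffer with MgCl2, DTT, Tween-20 and 2.5 ug/ml poly(dI-dC); started with 200 nM TAMRA/BHQ-2 forked duplex and 2 mM ATP. Unwinding read as fluorescence (525/598 nm), two reads 2 h apart.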
# WRN helicase inh-1 – qHTS for Inhibitors of WRN Helicase; Bifunctional 3'-5' exonuclease/ATP-dependent helicase WRN (Homo sapiens), Q14191; 0.46% of 360,000 active; Potency, µM (titrated, usually from 114 µM), usual class: inhibitors; AID 651768, 2012; WRN helicase unwinding, fluorescent forked duplex, kinetic; note: nearly all actives have a fitted effect of over 55% in size
#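 WRN at 20 nM final was preincubated with compound for 15 min at room temperature; reaction started with 100 nM forked duplex oligonucleotide carrying fluorophore and quencher plus 2 mM ATP (final). Unwinding followed kinetically by red fluorescence (ex 525/em 598 nm).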
# BLM helicase inh-1 – qHTS Assay for Inhibitors of Bloom's syndrome helicase (BLM); RecQ-like DNA helicase BLM (Homo sapiens), P54132; recombinant BLM DNA unwinding, fluorescence dequenching; Potency, µM (top dose mostly 56.1 µM), usual class: inhibitors; 0.2% of 350,000 active; note: nearly all actives have a fitted effect of over 35% in size
# L3MBTL1 inh-1 – qHTS Assay for the Inhibitors of L3MBTL1 | Lethal(3)malignant brain tumor-like protein 1 (Homo sapiens), Q9Y468 | AlphaScreen L3MBTL1–H3K9me1 peptide binding | Potency, µM (top dose mostly 57.1 µM), hits mostly inhibitors | 0.66% of 230,000 active; note: nearly all actives have a fitted effect of over 60% in size
#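 L3MBTL1 50 nM + b-AHA-H3(1-15)K9me1 75 nM, 30 min RT; compound added, 30 min RT; streptavidin donor/Ni-chelate acceptor beads 10 ug/mL each final, 30 min RT dark; AlphaScreen read.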
# RECQ1 inh conf – Confirmation qHTS Assay for Inhibitors of RecQ-Like Dna Helicase 1 (RECQ1) | Potency, µM (series often up to 229 µM), hits mostly inhibitors | AID 2708, 2010 | RECQ1 helicase DNA unwinding, fluorescence | shares compounds with RECQ1 inh | 28% of 610 active; note: nearly all actives have a fitted effect of over 45% in size
# ADP FP counter – Counterscreen for RECQ1 Inhibitors: ADP Fluorescence Polarization Displacement Assay. shares compounds with RECQ1 inh. ADP fluorescence polarization displacement counterscreen. Potency, µM (series often up to 228 µM), most hits filed as inhibitors. 27% of 530 active; note: nearly all actives have a fitted effect of over 45% in size
# L3MBTL1 inh-2 – qHTS Assay for the Inhibitors of L3MBTL1: Hit Validation | 91% of 500 active | L3MBTL1 methyl-lysine binding inhibition, biochemical qHTS | Potency, µM, hits mostly inhibitors | AID 540279, 2011 | shares compounds with L3MBTL1 inh-1; note: nearly all actives have a fitted effect of over 70% in size
# L3MBTL1 ctr – qHTS Assay for the Inhibitors of L3MBTL1: Hit Validationin AlphaScreen Counterscreen. shares compounds with L3MBTL1 inh-1. AlphaScreen counterscreen, signal inhibition. Potency, µM (doses to about 57.1 µM), most hits filed as inhibitors. 500 tested, under 10 active. AID 602224, 2012
# FEN1 inh-2 – qHTS Assay for the Inhibitors of FEN1: Confirmatory Assay for Cherry-picked Compounds | shares compounds with FEN1 inh-1 | FEN1 flap cleavage, TAMRA/BHQ2 fluorogenic DNA substrate | Potency, µM, most hits filed as inhibitors | 79% of 880 active | AID 720498, 2013; note: nearly all actives have a fitted effect of over 60% in size
# WRN helicase inh-2 – qHTS for Inhibitors of WRN Helicase: Confirmatory Assay for Cherry-picked Compounds; shares compounds with WRN helicase inh-1; WRN helicase DNA unwinding, fluorescence kinetic; Potency, µM (doses to about 57.1 µM), most hits filed as inhibitors; 63% of 610 active; AID 720497, 2013; note: nearly all actives have a fitted effect of over 65% in size
# TO DNA binding – qHTS for Inhibitors of WRN Helicase: Thiazole Orange DNA Binding Counterscreen | shares compounds with WRN helicase inh-1 | thiazole orange DNA binding displacement, fluorescence | Potency, µM (doses to about 57.1 µM), most hits filed as inhibitors | 10% of 610 active | AID 720499, 2013;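 note: drop in dye fluorescence marks compound binding to DNA; nearly all actives have a fitted effect of over 60% in size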
# BLM helicase inh-2 – qHTS for Inhibitors of WRN Helicase: BLM Helicase Counterscreen for WRN Inhibitors | shares compounds with WRN helicase inh-1 | Recombinant BLM helicase DNA unwinding, red fluorescence | Potency, µM (titrated, usually from 57.1 µM), hits mostly inhibitors | AID 720503, 2013 | 60% of 610 active; note: nearly all actives have a fitted effect of over 60% in size
# Hits are given with their value; . = inactive; ? = inconclusive; / = no result shown; ! = not confirmed by another sample; [ ] = dose if it differs, or a comment. Calls come from the whole dose curve; as a rule, active = well fitted curve in the direction sought with a large enough effect; inconclusive = small, poorly fitted or top-dose-only effect, or another doubt; inactive = no such curve, though single readings can be large; an effect the other way counts as inactive or inconclusive.
SMILES,FEN1 inh-1,RECQ1 inh,WRN helicase inh-1,BLM helicase inh-1,L3MBTL1 inh-1,FEN1 inh-2,others
CN1CCc2nc(N)c(C#N)c(-c3ccccc3)c2C1,.,.,.,.,.,/,
Cc1cccc(N2C(=O)/C(=C/c3ccc(N4CCN(C)CC4)o3)C(=O)NC2=S)c1C,.,.,31.6µM,.,.,84.9,
CCNC(=O)C1OC(n2cnc3c(N)ncnc32)C(O)C1O (centres undefined),.,/,.,/,/,/,
CC[N+](C)(CC)CCCCOc1ccc2c(c1)C(=O)c1cc(OCCCC[N+](C)(CC)CC)ccc1-2,?,.,39.8µM,.,.,21.3,
CC(=O)OC1(c2ccccc2)CC(C(C)(C)C)CN(C(C)(C)C)C1 (centres undefined),.,.,.,.,.,/,
Cc1ccccc1-n1c(O)c(/C=C/C=Nc2ccccc2)c(=O)[nH]c1=O,.,25.1µM,?,.,.,84.9,
Cc1cccc(Oc2nc3c(C)cccn3c(=O)c2/C=C(\C#N)c2nc3ccccc3s2)c1,?,/,/,.,/,67.5,
CC(C)OCC(O)CN1CC2C[C@@H](C1)Cn1c2cccc1=O (some centres undefined),.,/,.,.,/,/,
O=[N+]([O-])c1ccc(N2CCCCCC2)c2nonc12,?,/,22.4µM,.,.,42.6,
CC(=O)OC1CC2C(C)(C)C(=O)C=C[C@]2(C)C2CC[C@]3(C)C(=CC(=O)OC3c3ccoc3)[C@]12C (some centres undefined),/,.,/,.,/,/,
CN1CCc2nc3sc(C#N)c(N)c3c(-c3cccs3)c2C1,?,.,.,.,/,?,
CCOc1ccccc1OCCCCN1CCCC1,.,.,.,.,28.2µM,/,L3MBTL1 inh-2=?;L3MBTL1 ctr=?
COc1cc(C=C(C#N)C#N)cc(O)c1O,/,.,/,/,/,/,
Cc1ccc(N2C(=O)NC(=O)/C(=C/c3ccoc3)C2=O)cc1,35.5µM,12.6µM,31.6µM,15.8µM,/,60.1,
O=C1NC(=S)NC(=O)C1=Cc1ccc(Br)s1,?,/,?,.,.,/,
O=c1c(O)c(-c2ccc(O)c(O)c2)oc2cc(O)cc(O)c12,39.8µM,1.78µM!,?,.,/,/,RECQ1 inh conf=?;ADP FP counter=12.6µM;WRN helicase inh-2=1.21µM;TO DNA binding=?;BLM helicase inh-2=1.08µM
CN(Cc1cccc(-c2ccncc2)c1)C(=O)Oc1ccc([N+](=O)[O-])cc1,/,/,.,/,/,/,
CN1CCC(N(C)c2nc(-c3ccc([N+](=O)[O-])cc3)nc3ccccc23)CC1,35.5µM,.,.,.,.,33.8,
CSc1nc(N)c(N=Nc2ccc([As](=O)(O)O)cc2)c(=O)[nH]1,.,.,.[11.6 µM],.,.,75.7,
Cn1cccc1/C=C1/C(=O)NC(=O)N(Cc2ccc(F)cc2)C1=O,.,?,?,.,/,/,
Nc1ccc2ccc3cccc[n+]3c2c1,50.1µM,/,.[11.6 µM],.,.,?,
CC(=NCc1ccc2c(c1)OCO2)c1c(O)n(-c2ccc(C)cc2)c(=O)[nH]c1=O,.,.,.,.,/,/,
Cn1cccc1/C=C1/C(=O)NC(=S)N(Cc2ccc(F)cc2)C1=O,.,25.1µM,56.2µM,?,/,?,
CC1(C)OC(c2ccccc2)=C/C(=C/C=C2C(=O)NC(=S)NC2=O)O1,?,25.1µM,8.91µM,22.4µM,?,84.9,
CCc1ccc2c(CN3CC=C(c4ccccc4)CC3)cc(=O)oc2c1,.,.,.,.,.,/,
SMILES,FEN1 inh-1,RECQ1 inh,WRN helicase inh-1,BLM helicase inh-1,L3MBTL1 inh-1,FEN1 inh-2,others
COc1ccc(C(=O)CC(c2ccc(OC)c(OC)c2)c2c(O)c3ccccc3oc2=O)cc1OC (centres undefined),/,/,.,/,/,/,
Cc1ccc(C[N+](C)(C)C)o1,/,.,/,.,/,/,
C[n+]1c(-c2ccccc2)c2cc(N)ccc2c2ccc(N)cc21,11.2µM,/,2.67µM,?,/,9.53,
O=C(O)C(Cl)Br (centres undefined),/,.,/,/,/,/,
CN1C(=O)NC(=O)/C(=C/c2ccc([N+](=O)[O-])s2)C1=O,?,?,?,.,/,7.57,
C=CCN1C(=O)NC(=O)/C(=C/c2ccoc2)C1=O,?,.,50.1µM,.,22.4µM,/,L3MBTL1 inh-2=16.8;L3MBTL1 ctr=.
CC1=CP(=O)(Oc2ccc([N+](=O)[O-])cc2)CC1 (centres undefined),/,/,.,/,/,/,
CC(C)(C)c1cc(C=C(C#N)C#N)cc(C(C)(C)C)c1O,?,?,.,/,.,/,
CC1CN1P(=O)(Oc1ccc2ccccc2c1)N1CC1C (centres undefined),.,/,.,/,/,/,
CN1C(=O)NC(=O)/C(=C/c2ccc([N+](=O)[O-])o2)C1=O,25.1µM,.,?,.,25.1µM,33.8,
CN1/C(=C\C=C2C(=O)NC(=S)NC2=O)C(C)(C)c2ccccc21,39.8µM,.,.,.,.,75.7,
O=C(O)/C=C\CO,/,.,/,.,/,/,
Cc1cc(C=C2C(=O)NC(=S)NC2=O)c(C)n1-c1ccc2c(c1)OCO2,.,.,?,.,22.4µM,/,L3MBTL1 inh-2=21.2;L3MBTL1 ctr=.
CCc1ccc(CN2CCN(Cc3ccc(SC)cc3)CC2)cc1,.,.,?,.,/,/,
